Drawing on publication PMC5540273 (PLoS ONE, 2017), this text covers Kd for 16 compounds.
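Note: kd values determined as follow-up on hits from a single-replicate KINOMEscan panel screen.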

The first experiment concerns MARK2.
`CCn1c(-c2ccncc2)nc2cnccc21` [SB-735216] had a Kd of more than 10000 nM. As to `O=c1cc(N2CCOCC2)nc2n(Cc3cccc(Cl)c3)ccn12` [GSK2296823], the equilibrium dissociation constant (Kd) is more than 10000 nM. The same measure, in the same setting: as for `Cl.Cn1ccc(-c2cccc(Nc3ccnc4cc(-c5nccs5)ccc34)c2)n1` [GW525701], the figure is more than 10000 nM.

Another experiment has as its system T1, MEK5.
T1 construct: gene MAP2K5
Consider `Oc1ccc2ncnc(Nc3ccc(OCc4ccccc4)cc3)c2c1` [GI262866], for which the dissociation constant Kd was 82 nM.

For the compound `COc1ccc(-c2oc3ncnc(N)c3c2-c2ccc(OC)cc2)cc1` [SB-589132], the dissociation constant Kd was 3000 nM. In turn, `CCc1nc(-c2cccc(N(C)S(=O)(=O)c3ccccc3)c2)c(-c2ccnc(Nc3ccc(N4CCN(C(C)=O)CC4)nc3)n2)s1` [GSK1645895] displayed an equilibrium dissociation constant (Kd) of 7 nM. On to `O=C(CCO)NCCn1ccc2ncnc(Nc3ccc(Oc4cccc(C(F)(F)F)c4)c(Cl)c3)c21`, for which the Kd amounted to 15 nM. `OCCOCCn1ccc2ncnc(Nc3ccc(Oc4cccc(Cl)c4)c(Cl)c3)c21` displayed a Kd of 200 nM. The compound `O=C(Nc1n[nH]c2nc(-c3ccco3)c(Br)cc12)c1ccc(CN2CCCC2)cc1.O=C(O)[C@H](O)[C@@H](O)C(=O)O` [SB-742352] came in with a Kd of 550 nM. This Kd lies about 2.8-fold higher than the previous one. In turn, `Cl.c1ccc(Cn2ccc3cc(Nc4ncnc5ccccc45)ccc32)cc1` [GW275568] had a Kd of 770 nM. `Cn1ccc2ncnc(Nc3ccc(Oc4cccc(Cl)c4)c(Cl)c3)c21` returned a Kd of 25 nM. This Kd lies about 31-fold lower than the previous one. For the compound `CS(=O)(=O)CCNCc1ccc(-c2ccc3ncnc(Nc4ccc(OCc5ccccc5)c(Cl)c4)c3c2)o1.Cl` [GW574783], the Kd was found to be 1000 nM. `CC(=O)Nc1n[nH]c2ncc(-c3ccccc3)cc12` [SB-548492] came in with a dissociation constant (Kd) of 290 nM. Take `COc1cc2c(Nc3cccc(NC(=O)c4ccccc4)c3)ncnc2cc1OCCCN1CCOCC1` [GSK223810]: the Kd is 940 nM. This Kd lies about 3.2-fold higher than the previous one.

Compound `COc1cc2ncnc(Nc3ccc(OCc4ccccc4Br)c(Cl)c3)c2cc1OC.Cl` [GI261590] came in with a dissociation constant (Kd) of 98 nM.

The compound `Cl.c1ccc(Cn2ncc3cc(Nc4ncnc5ccccc45)ccc32)cc1` [GW273749] yielded a Kd of 90 nM. The compound `Cl.Cn1ccc(-c2cccc(Nc3ccnc4cc(-c5nccs5)ccc34)c2)n1` [GW525701] returned a dissociation constant Kd of 960 nM.
